AHR activator: AHR activators, primary screen, cell-based, luminescence, luciferase reporter, human | Aryl hydrocarbon receptor (Homo sapiens), P35869 | 320,000 compounds, 2.5% hits | AHR-responsive luciferase reporter cells | activation, % at 5 µM; in the data active = activation above about 47%
Target sequence (P35869 whole entry, looked up): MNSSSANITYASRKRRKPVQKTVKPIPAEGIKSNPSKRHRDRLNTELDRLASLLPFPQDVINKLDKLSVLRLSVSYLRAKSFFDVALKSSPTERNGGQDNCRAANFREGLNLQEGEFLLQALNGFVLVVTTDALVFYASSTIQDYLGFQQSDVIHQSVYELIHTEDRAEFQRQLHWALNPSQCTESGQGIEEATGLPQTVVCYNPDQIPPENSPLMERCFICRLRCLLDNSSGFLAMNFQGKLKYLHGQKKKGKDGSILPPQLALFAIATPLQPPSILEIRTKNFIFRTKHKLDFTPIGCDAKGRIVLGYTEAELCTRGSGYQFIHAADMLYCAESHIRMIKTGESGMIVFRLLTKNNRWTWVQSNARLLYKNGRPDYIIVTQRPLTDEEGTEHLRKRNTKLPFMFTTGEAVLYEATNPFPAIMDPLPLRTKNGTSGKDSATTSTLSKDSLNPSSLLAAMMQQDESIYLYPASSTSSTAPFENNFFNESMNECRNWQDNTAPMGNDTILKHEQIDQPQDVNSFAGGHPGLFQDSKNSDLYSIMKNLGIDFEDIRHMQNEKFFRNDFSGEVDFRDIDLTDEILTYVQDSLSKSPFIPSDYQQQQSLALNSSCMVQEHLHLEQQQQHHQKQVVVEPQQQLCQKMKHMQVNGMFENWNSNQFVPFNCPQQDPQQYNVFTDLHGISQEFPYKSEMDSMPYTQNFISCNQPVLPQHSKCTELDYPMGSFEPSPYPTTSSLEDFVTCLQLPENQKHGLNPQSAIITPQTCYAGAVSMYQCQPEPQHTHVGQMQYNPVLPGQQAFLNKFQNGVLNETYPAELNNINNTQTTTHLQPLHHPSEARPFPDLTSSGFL
Mot1-301 SUMO: yeast Mot1-301 growth rescue at high temperature, primary screen, SUMOylation pathway inhibitor project, S. cerevisiae, ATP luminescence, 38.5C; 320,000 compounds, 1% hits; S. cerevisiae Mot1-301 growth rescue; percent above DMSO median, 100 means doubled; AID 2716, 2010; growth rescue, % at 18.8 µM;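 active = every valid replicate shows activation above 250% relative to neutral control wells; inactive = the rest, any valid replicate at or below 250%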
NR3A LBD binder: binders of NR3A ligand-binding domain, primary screen, biophysical, differential scanning fluorimetry, uHTS; Glutamate receptor ionotropic, NMDA 3A (GRIN3A) ligand-binding domain; NR3A LBD differential scanning fluorimetry, Tm shift; 0% = protein alone, 100% = glycine-bound protein; Tm shift relative to glycine control, % at 25 µM; 340,000 compounds, 2.5% hits; AID 1259313, 2017;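 active = melting temperature shift of at least 10% of the positive control shift, at one fixed dose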
AI-2 QS modul: Vibrio harveyi AI-2 quorum sensing modulators, primary screen, JMH597 strain, luminescence/OD600 ratio | Vibrio harveyi JMH597 AI-2 luminescence/OD600 ratio, 9 h; stronger effect = lower value; strain lacks LuxN and CqsS sensors; 0 = neutral-control median | activity change, % at 7.5 µM | 300,000 compounds, 0.4% hits | AID 2094, 2009; in the data active = activity change below about -75%, passing the limit was not always enough;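 also: luminescence divided by OD600 gain over 9 h not by final OD600 alone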
H9c2 protect: cardioprotection against H2O2-induced cell death, primary screen, uHTS, H9c2 cells, ATPLite luminescence. H9c2 cardiomyocytes, H2O2 injury protection, 2 h. protection from H2O2 cell death, % at 20 µM. 360,000 compounds, 0.63% hits. AID 588492, 2011;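 active = compounds giving at least 50% protection of heart cells from peroxide-induced death in the single-dose screen, raw or plate-pattern-corrected value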
NTR1 ag: agonists of human NTR1, primary screen, imaging, U2OS cells, beta-arrestin-GFP, high content; activation, % at 20 µM; Neurotensin receptor type 1 (Homo sapiens), P30989; 330,000 compounds, 0.17% hits; NTR1-U2OS beta-arrestin-GFP spot imaging, agonist mode;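 active = activation at or above 40% of the spot to cytoplasm intensity ratio, with at least 20 cells analyzed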
A number is an active result; i = inactive; nt = not tested or not shown. Shown are actives, neighbours in structure and some others; about 6.2% of the full set was active somewhere.

SMILES	AHR activator	Mot1-301 SUMO	NR3A LBD binder	AI-2 QS modul	H9c2 protect	NTR1 ag
Cc1cc(NS(=O)(=O)c2ccc(Nc3nc(-c4sc(N)nc4C)cs3)cc2)no1	i	i	i	i	i	i
O=C(NNC(=O)c1ccccc1OCc1ccc(F)cc1)c1ccccc1O	nt	i	22.9	i	i	i
O=C(Nc1ccc(N2CCN(Cc3ccccc3F)CC2)cc1)c1ccc([N+](=O)[O-])o1	i	i	i	i	i	42
O=C(Nc1ccc([N+](=O)[O-])cc1Cl)c1cc(Cl)ccc1O	i	i	20	nt	i	i
CCOC(=O)C(=O)N(Nc1ccc(C)cc1)c1ccc(C)cc1	i	i	11	i	i	i
CCOP(=O)(OCC)C(Nc1ccccc1)c1ccc2c(c1)OCO2 (stereo not given)	i	i	i	i	i	i
CCC(CC)=NNc1cccc([N+](=O)[O-])c1	i	i	i	i	i	i
O=C(N/C(=C/c1ccc(Cl)cc1)c1nc2ccccc2[nH]1)c1ccco1	70.4	i	i	i	i	i
FC(F)(F)COc1nc(OCC(F)(F)F)nc(N2CCN(c3ccccc3)CC2)n1	i	i	12.0	i	i	i
O=S(=O)(Nc1ccc2ccccc2n1)c1ccccc1	i	i	i	i	i	i
O=c1oc(CCO)cc2ccc(Br)cc12	i	i	i	nt	i	i
COCc1cc(C)nc2sc(C(=O)OC(C)C)c(N)c12	72	i	i	i	i	i
COc1ccc(CCN2C(=O)c3cccc4cccc(c34)C2=O)cc1OC	70	i	i	i	i	i
COc1ccc(C2=NN(C(=O)CSc3nc4ncc(Cl)cc4[nH]3)C(c3ccco3)C2)cc1 (stereo not given)	47	i	i	i	i	i
COCCNCc1ccccc1[N+](=O)[O-]	i	i	i	nt	i	i
COc1cccc(C=C2Cc3ccccc3C2=O)c1	nt	nt	nt	nt	i	nt
O=c1c2c(nc3c(-c4cccc5ccccc45)c[nH]n13)CCC2	i	i	i	i	i	i
O=C(Nc1ccc(-c2csc(Nc3ccccc3)n2)cc1)c1cccc(C(F)(F)F)c1	i	i	26	i	i	i
COC(=O)c1cc2sc(Cl)cc2n1CC(=O)Nc1ccc(OC)c(OC)c1OC	i	i	i	i	i	i
Cc1ccc(/C=N/Nc2ccc(C(=O)O)cc2)s1	i	i	i	-94.7	i	i
CC(C#N)(Cc1ccccc1)Nc1ccccc1 (stereo not given)	i	i	i	i	i	i
Cn1c(SCC(=O)Nc2cccnc2Cl)nnc1-c1ccco1	i	i	i	nt	i	i
Clc1cccc(CSc2ccc(-c3ccco3)nn2)c1	i	i	i	i	i	i
O=C(CN1C(=O)C2CCCCC2C1=O)Nc1nc(-c2ccc(F)cc2)cs1 (stereo not given)	i	nt	i	i	i	i
Cc1c(C(=O)Nc2ccc3c(c2)OCO3)oc2ccccc12	76.2	i	i	i	i	i
SMILES	AHR activator	Mot1-301 SUMO	NR3A LBD binder	AI-2 QS modul	H9c2 protect	NTR1 ag
COc1ccc(CC(=O)Nc2ccc(-c3nc4cc(C)ccc4o3)c(O)c2)cc1OC	i	i	i	i	i	i
CCOc1cccc(-c2c(C(=O)N/N=C(\C)c3ccccn3)nnn2-c2nonc2N)c1	i	i	31	i	51	nt
O=C(CSc1nnc(CNC(=O)c2ccco2)o1)Nc1ccccc1F	i	i	i	i	i	i
CC1=CCC(/C=N\Nc2nnc3c(n2)[nH]c2ccccc23)CC1 (stereo not given)	55	i	nt	i	nt	i
CC1Cc2ccccc2N1C(=O)CSc1nc2c(c(=O)n(C)c(=O)n2C)n1Cc1ccccc1 (stereo not given)	i	i	i	i	72	i
COc1cccc(CN(C)C(=O)C(Cc2ccccc2)NC(=O)c2ccccc2)c1OC (stereo not given)	i	i	i	i	57	i
Cc1ccc(S(=O)(=O)N2[C@@H](c3cccc(Cl)c3)C(C(=O)O)=CC[C@H]2c2ccc3c(c2)OCO3)cc1	i	i	i	nt	i	i
O=C(Nc1cccc(NC(=O)c2ncn[nH]2)c1)c1cccc(Cl)c1	i	i	12	i	i	i
COc1ccc2nc(SCC(=O)NCc3ccc(F)cc3)[nH]c2c1	i	i	i	i	i	i
CCc1cccc2c(C(=O)CSc3nnc(C4CC4)o3)c[nH]c12	i	i	i	nt	i	i
CCCC(C)C(=O)Nc1nc(C)c(-c2csc(Nc3cc(OC)ccc3OC)n2)s1 (stereo not given)	74	i	i	i	i	i
O=C(COc1cc(Cl)c(Cl)cc1Cl)Nc1ccc([N+](=O)[O-])cc1Cl	i	i	10	i	i	i
COc1ccc(N(CC(O)Cn2c3ccccc3c3ccccc32)S(=O)(=O)c2ccccc2)cc1 (stereo not given)	55	i	i	i	i	i
CC(=O)N1CCN(c2ccccc2NC(=O)COc2cc(C)ccc2C(C)C)CC1	i	i	i	i	66	i
CNC(=S)N/N=C/c1cn(CCOc2cccc(OC)c2)c2ccccc12	56	i	i	i	i	i
Cc1ccc2nc(SCC(=O)NCc3cccs3)[nH]c2c1	49	i	i	i	i	i
COc1cc(OC)c(N(C)C(=O)c2cc3c(s2)-c2ccccc2S(=O)(=O)C3)cc1Cl	i	i	i	i	i	i
O=C(CN1C(=O)NC(Cc2ccccc2)C1=O)Nc1ccc(OC(F)(F)F)cc1 (stereo not given)	i	i	15.2	nt	i	i
COC(=O)C(=O)C/C(=N/Nc1ncnc2ccccc12)c1ccc(Cl)cc1	58	i	i	i	i	i
COc1cccc(CNS(=O)(=O)c2cc(Br)ccc2Br)c1	nt	nt	nt	nt	i	nt
O=C(COc1ncnc2ccccc12)NCCC1=CCCCC1	i	i	i	i	i	i
Cc1cc(C)c(CSc2ncc(-c3ccc([N+](=O)[O-])cc3)[nH]2)c(C)c1	i	i	12	i	i	i
O=C(Nc1ccncc1NC(=O)c1cccc([N+](=O)[O-])c1)c1cccc([N+](=O)[O-])c1	i	i	i	i	i	i
O=C(CS(=O)(=O)c1ccccc1)N(CCCN1CCOCC1)c1nc2c(F)cccc2s1	i	348.7	i	i	i	i
CCOC(=O)N1CCN(C(=O)c2cn(C)c3ccc(S(=O)(=O)N(C)C4CCCCC4)cc3c2=O)CC1	i	i	i	i	i	i
CC(=O)NC(C)(c1ccccc1)c1nc(-c2cncnc2)cs1 (stereo not given)	nt	nt	nt	nt	i	nt
Cc1ccc([N+](=O)[O-])c(OCc2ncc(Cl)n2C)c1	55	i	i	i	i	i
O=[N+]([O-])c1ccc(O)c(C=Nc2cccc3ccccc23)c1	52	i	i	i	i	i
CCc1cc(C(=O)NCC(c2ccco2)N2CCCCC2)sc1C (stereo not given)	i	i	i	nt	i	i
CCCOc1ccc(/C=N/Nc2ccc(C(=O)O)cc2)c(OCCC)c1	nt	nt	21	i	i	nt

Compound activity deposited in PubChem by several laboratories.
